# Screening results from PubChem BioAssay.
# KCNQ2 pot: KCNQ2 (rat) channel potentiation; O88943; CHO-K1 KCNQ2, FluxOR thallium flux fluorescence; hits give high values; B-score at 10 µM; hit rate 0.54% among 310,000; AID 2239;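 active = fluorescence ratio B-score at least 3 SD of library B-scores, with initial fluorescence B-score within 3 of them, cut at about 5.3 in these data; same plate scores as AID 2156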;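 note: B-score of peak minus minimum over baseline fluorescence ratio after K+ and Tl+ stimulus; positive B-score means potentiation of KCNQ2 with more thallium influx and brighter signal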
# Target sequence (O88943 whole entry, looked up): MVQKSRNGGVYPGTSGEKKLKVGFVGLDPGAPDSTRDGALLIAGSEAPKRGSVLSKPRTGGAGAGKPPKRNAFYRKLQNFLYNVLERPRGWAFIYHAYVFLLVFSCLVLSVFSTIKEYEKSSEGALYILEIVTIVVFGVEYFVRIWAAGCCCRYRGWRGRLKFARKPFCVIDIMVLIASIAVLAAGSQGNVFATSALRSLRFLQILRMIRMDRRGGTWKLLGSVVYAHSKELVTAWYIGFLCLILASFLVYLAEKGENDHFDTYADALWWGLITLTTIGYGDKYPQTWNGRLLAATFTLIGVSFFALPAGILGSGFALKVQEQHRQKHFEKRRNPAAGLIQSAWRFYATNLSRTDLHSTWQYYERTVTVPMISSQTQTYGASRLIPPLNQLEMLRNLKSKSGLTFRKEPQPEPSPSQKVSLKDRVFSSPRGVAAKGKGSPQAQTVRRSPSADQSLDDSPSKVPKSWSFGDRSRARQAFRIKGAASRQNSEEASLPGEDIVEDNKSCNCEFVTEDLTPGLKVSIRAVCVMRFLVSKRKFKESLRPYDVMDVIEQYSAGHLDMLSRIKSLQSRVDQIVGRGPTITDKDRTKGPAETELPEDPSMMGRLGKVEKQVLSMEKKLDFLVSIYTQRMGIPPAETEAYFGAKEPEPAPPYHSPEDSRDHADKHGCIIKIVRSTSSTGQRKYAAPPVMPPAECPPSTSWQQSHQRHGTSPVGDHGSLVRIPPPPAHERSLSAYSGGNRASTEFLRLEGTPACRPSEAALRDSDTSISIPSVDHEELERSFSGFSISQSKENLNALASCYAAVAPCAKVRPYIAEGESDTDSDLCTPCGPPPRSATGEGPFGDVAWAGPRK
# KCNQ2 inh: blocks the rat KCNQ2 potassium channel | O88943 | CHO-K1 KCNQ2, FluxOR thallium flux, 20 min; hits give low values | B-score at 10 µM | hit rate 1.1% among 310,000;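 active = fluorescence ratio B-score at most minus 3 library SDs, with starting brightness B-score within 2 library SDs, cut at about -5.5 in these data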
# * marks the source's active call; other numbers are inactive results; i = inactive; / = no result given. Compounds with a hit are over-represented: about 1.6% of the library has one in this group of screens.
SMILES,KCNQ2 pot,KCNQ2 inh
N=c1n(CCN2CCCCC2)c2ccccc2n1CC(O)COc1ccccc1 (centres undefined),/,i
CCC1CCCCN1CCCNC(=O)c1ccc2c(c1)N(Cc1c(F)cccc1Cl)C(=O)CS2 (centres undefined),/,i
CC(NC(=O)Cc1ccccc1)c1ccc(F)cc1 (centres undefined),1,i
CCc1ccc(OCCCC(=O)NCc2ccco2)cc1,0.58,i
Cc1ccc(NC(=S)/C(=C(\[O-])c2ccc(Cl)s2)[n+]2cccc(CO)c2)cc1C,-7.8,-7.8*
Clc1ccc(-c2nnc(-c3ccco3)nc2N2CCCCC2)cc1,/,i
CC(C)(C)NC(=O)CSc1nnc(-c2ccccn2)n1Cc1ccccc1,8.1*,i
CC[C@@H](NS(=O)(=O)c1ccc(C)cc1)C(=O)Oc1ccc2c3c(c(=O)oc2c1)CCC3,0.64,i
CC(=O)N1c2ccc(S(=O)(=O)NCCC(=O)Nc3ccc(C)c(F)c3)cc2CC1C (centres undefined),/,i
O=[N+]([O-])/C=C\c1ccc(N2CCCC2)c(F)c1,/,i
CC(C)c1ccc(/C=C/C(=O)NC2CCCCC2)cc1,0.67,i
Fc1ccccc1C1CC(c2ccco2)=Nc2ccccc2S1 (centres undefined),-7.3,-7.3*
O=[N+]([O-])c1cccc(-c2csc(N/N=C/c3cccc(O)c3)n2)c1,/,i
O=C(Cn1cnc2ccccc2c1=O)c1ccc(OC(F)F)cc1,0.26,i
COc1ccccc1OCC(=O)N/N=C1\CCCCc2ccccc21,-7.1,-7.1*
COc1ccc([N+](=O)[O-])cc1/C=N/NC(=O)CNC(=O)C(c1ccccc1)c1ccccc1,-6.1,-6.1*
O=C(N/N=C/c1ccco1)C1CC1c1ccccc1 (centres undefined),20*,i
C=CCn1c(=O)c(C(=O)Nc2ccccc2S(N)(=O)=O)c(O)c2ccccc21,5.7*,i
CCOC(=O)CSc1nc2ccccc2c(=O)n1C1CCCC1,-5.8,-5.8*
COC(=O)CNC(c1ccccc1)c1cc(Br)ccc1NC(=O)OCc1ccccc1 (centres undefined),-7.4,-7.4*
COc1ccc(C(C)=O)cc1CSc1nc2ccccc2c(=O)n1-c1cccc(C)c1,-6.7,-6.7*
Cn1cc(/C=C(\NC(=O)c2ccccc2Cl)C(=O)N2CCOCC2)c2ccccc21,-7,-7*
O=C(NC(=S)N(CCO)Cc1ccccc1)c1ccc(F)cc1Cl,/,i
COc1cccc(/C=N/NC(=O)c2ccc([N+](=O)[O-])cc2Cl)c1O,7.7*,i
O=C(COc1ccc(Br)cc1)N(Cc1ccco1)C1CCS(=O)(=O)C1 (centres undefined),/,i
SMILES,KCNQ2 pot,KCNQ2 inh
CC(C)c1ccc(/C=C/C(=O)N2CCCCCC2)cc1,/,i
COC(=O)C(CC(=O)c1ccc(Br)cc1)n1nc(C)cc1C (centres undefined),0.49,i
COc1ccccc1CNC(=O)C1CCCN(S(=O)(=O)c2ccc3c(c2)CC(C)N3C(C)=O)C1 (centres undefined),-6.9,-6.9*
Cc1cccc(C)c1NC(=O)CN(C)C(=O)CC1OC(=O)c2ccccc21 (centres undefined),0.09,i
COc1ccc(/C=N/NC(=O)c2cc3c(ccc4ccccc43)o2)c(OC)c1,-6.3,-6.3*
CC(C)C(c1nnnn1C1CCCCC1)N1CCc2ccccc21 (centres undefined),/,i
CCCCn1c(-c2ccncc2)nc2c1c(=O)[nH]c(=O)n2CC(C)C,/,i
CC(C)N(C(=O)CSc1nc(Cc2ccccc2)nc2ccccc12)C(C)C,-6.3,-6.3*
COc1cccc(OCC(O)CN2CCc3ccccc3C2)c1 (centres undefined),0.35,i
Nc1nc2n(n1)C(=O)CC(c1ccccc1)N2 (centres undefined),/,i
O=C(CNC(=O)c1ccccc1Br)N/N=C/c1ccc(O)cc1,/,i
CC1CN(C(=O)Cn2cc(S(=O)(=O)CC(=O)N3CCOCC3)c3ccccc32)CC(C)O1 (centres undefined),/,i
Cc1ccc(NC2=C/C(=N\S(=O)(=O)c3cccs3)c3ccccc3C2=O)c(C)c1,/,i
Cc1ccsc1C(=O)N1CCCC(CCC(=O)NCc2ccc(F)c(F)c2)C1 (centres undefined),/,i
CCN(CC)C1=C(Cl)C(=O)C(Cl)C12OCCO2 (centres undefined),0.5,i
CCCCCCOc1ccc(/C(C)=N/NC2=NCCN2)cc1[N+](=O)[O-],0.72,i
CN(C(=O)COC(=O)c1ccc(=O)n(Cc2ccccc2)n1)C1CCS(=O)(=O)C1 (centres undefined),/,i
CCOC(=O)C1=C(C)NC(C)=C(C(=O)OCC)C1c1ccccc1/C=C/C(=O)OC(C)(C)C,-6.7,-6.7*
COc1cc(/C=C/c2ccc3cccc(O)c3n2)cc(Br)c1OC,/,i
